The list is not random: actives were taken first. Their share in the collection is about 1.9%.
MsrA act – bovine MsrA enzyme activators, primary screen, biochemical, absorbance, HTS; purified bovine MsrA, absorbance read-out; AID 602163, 2012; activation, % at 10.6 µM; Methionine sulfoxide reductase A (Bos taurus); 0.3% of 360,000 active; in the data active means activation above about 7.5%;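 further: 0% = vehicle and 100% = reference activator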
PLC-beta3 inh – human PLC-beta3 inhibitors, primary screen, biochemical, fluorescence. 1-phosphatidylinositol 4,5-bisphosphate phosphodiesterase beta-3 (Homo sapiens), Q01970. AID 720704, 2013. Purified PLC-beta3, fluorogenic substrate. 0.18% of 370,000 active. inhibition, % at 12.2 µM; in the data active means inhibition above about 11%;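 further: 0% = median of compound wells on plate and 100% = full blocker control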
PLC-gamma1 inh – PLC-gamma1 enzyme inhibitors, primary screen, biochemical, fluorescence, purified enzyme | inhibition, % at 12.2 µM | 1-phosphatidylinositol 4,5-bisphosphate phosphodiesterase gamma-1 (Homo sapiens), P19174 | AID 720700, 2013 | fluorogenic substrate | 0.84% of 370,000 active
MsrA inh – bovine MsrA enzyme inhibitors, primary screen, biochemical, absorbance, HTS | inhibition, % at 15.5 µM | Methionine sulfoxide reductase A (Bos taurus) | AID 651718, 2012 | purified bovine MsrA, absorbance read-out | 0.75% of 360,000 active; in the data active means inhibition above about 4.5%;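 further: 0% = vehicle wells with enzyme and 100% = reference inhibitor wells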
PLCg1 ctr – PLC-gamma1 enzyme inhibitors, counter-screen for PLC-beta3 inhibitor project, biochemical, fluorescence; shares compounds with PLC-gamma1 inh; purified PLC-gamma1, fluorogenic substrate; inhibition, % at 12.3 µM; 3.1% of 3,300 active; AID 743258, 2014
PLCbeta3 conf – PLC-beta3 inhibitor confirmation, biochemical, fluorescence, purified enzyme; shares compounds with PLC-gamma1 inh; fluorogenic substrate fluorescence; inhibition, % at 12.3 µM; 1% of 3,300 active; AID 743261, 2014; in the data active means inhibition above about 11%
Starred values were filed as active, the others as inactive; · = no result shown. Unless noted, no stated cut-off is given here; in the data, active means inhibition above about 9.5%; inactive means the rest.

SMILES	MsrA act	PLC-beta3 inh	PLC-gamma1 inh	MsrA inh	PLCg1 ctr	PLCbeta3 conf
O=C1C(=O)N(CCO)C(c2ccc(Br)cc2)/C1=C(\O)c1ccccc1 (stereo unspecified)	-9	4	12*	4	-5	1
CC(OC(=O)c1cc2c(s1)CCCCC2)C(=O)NC(N)=O (stereo unspecified)	-3	0	0	1	·	·
C=CC[C@@H](CC(=O)N[C@@H](CO)Cc1ccccc1)C(=O)N[C@H](COC(=O)[C@@H](CC=C)Cc1ccc(F)cc1)C(C)(C)C	3	3	0	-1	·	·
CCCCNC(=O)N1CCCC1C(=O)Nc1cccc(OC)c1 (stereo unspecified)	·	-3	-1	·	·	·
O=C(Nc1cc2c(cc1[N+](=O)[O-])OCCO2)c1cccnc1	-14	7	10*	2	-3	-1
CSc1nnc(-c2cc(C)on2)n1-c1ccccc1	-1	-3	11*	0	0	2
COc1ccccc1C(CCNCc1ccc(N(C)C)cc1)c1ccc(OC(C)C)cc1 (stereo unspecified)	0	-3	10*	-1	1	5
Cn1ncc2nc[nH]c(=O)c21	0	1	10*	-1	-4	-2
N#Cc1ccc(C23CC4(C2)[C@H](CN(Cc2ccc(-c5ccccc5)cc2)[C@@H]4c2ccccc2)C3c2ccc(Cl)nc2)cc1 (stereo partly specified)	-2	3	13*	0	-10	-15
O=c1[nH][nH]c2c1[C@H](c1ccc(Cl)cc1)O[C@H](C1CCCCC1)C2	-3	2	0	1	·	·
COc1cccc(CNC(=O)c2ccccc2NC(=O)C2=C(C)OCCS2)c1	0	-5	4	0	·	·
Cc1nn(-c2ccc(Cl)cc2Cl)c(=O)c2ccccc12	-2	1	3	-1	·	·
Cc1cc(C)n(CC(=O)NNC(=O)C2CC(=O)N(Cc3ccccc3Cl)C2)n1 (stereo unspecified)	-1	0	12*	2	-4	1
O=C(NCCCn1ccnc1)c1cnn2c1NC(c1ccccc1)CC2C(F)(F)F (stereo unspecified)	6	-1	0	0	·	·
NC(=O)COC(=O)CCCc1nc2ccccc2s1	-1	11*	12*	0	-8	-4
COc1ccc(/C=N/NC(=O)c2nnn(-c3nonc3N)c2-c2cccs2)c(OC)c1	-3	-126	-67	4	·	·
CCN1C(=O)N(C(C)=O)[C@H]2C[C@H](C(=O)N3CCCC3)[C@H](C)[C@H](c3ccccc3)C[C@H]21	·	0	2	0	·	·
CCCCN1C[C@H](Cc2ccccc2)[C@@H](CC(=O)NC)C1=O	-2	3	-4	-1	·	·
C#CCN(C[C@@H]1[C@@H](OC(=O)NC2CCCC2)[C@@H](OC(=O)NC2CCCC2)CN(C(=O)OC(C)C)N1C(=O)OC(C)C)S(=O)(=O)c1ccc(C)cc1	2	0	11*	1	-6	-7
O=C(NCC1CCCO1)c1cnn2c1NC(c1ccccc1)CC2C(F)(F)F (stereo unspecified)	0	10	12*	1	-8	-7
CCCCCCOc1ccc(/C(N)=N/O)cc1	1	6	12*	1	-8	-1
CCOC(=O)CCCCCC(=O)Nc1ccc2c(c1)C(=O)N([C@H](C)CO)C[C@@H](C)[C@@H](CN(C)C(=O)CCC(F)(F)F)OCCCC[C@H](C)O2	0	5	12*	1	-11	-3
CCCCCCCCN1C(=O)[C@@H](CC(=O)NCCCCc2ccccc2)C[C@@]2(C(=O)OC)C1=C[C@H](C1CCCC1)O[C@@H]2C	·	-2	0	0	·	·
COC(=O)C(C)(C)c1cccnc1C#N	-4	2	76*	-1	77*	-1
Cc1ccc(-c2nn(-c3ccccc3)cc2C(=O)Nc2ccc(C)c(S(=O)(=O)N3CCOCC3)c2)cc1	-2	4	9.6*	0	-5	-9
SMILES	MsrA act	PLC-beta3 inh	PLC-gamma1 inh	MsrA inh	PLCg1 ctr	PLCbeta3 conf
Cc1[nH][nH]c(=O)c1C(c1ccc(-c2ccc(C(=O)O)cc2)o1)c1c(C)[nH][nH]c1=O	-3	-3	-2	0	·	·
CCOC(=O)[C@@]12CCCC3=C1N(CCC3)C(=O)[C@H]2CC(=O)N1CCOCC1	·	1	-1	·	·	·
Cc1nn(-c2ccc(Cl)c(Cl)c2Cl)c(=O)c2ccccc12	-14	5	11*	1	2	4
Fc1ccc(-c2ccc3c(n2)CCCN3Cc2ccccc2C(F)(F)F)cc1	·	-16	-12	1	·	·
COC(=O)CC(C(=O)Nc1cc(C(=O)OC)cc(C(=O)OC)c1)N1CCN(C)CC1 (stereo unspecified)	-14	11*	14*	1	-4	0
Cc1nc(SCC(O)CCl)c([N+](=O)[O-])[nH]1 (stereo unspecified)	-3	13*	11*	2	0	2
O=C(O)c1cc(O)c2c(c1)[C@H]([C@H]1c3cc(C(=O)O)cc(O)c3C(=O)c3c(O[C@@H]4O[C@H](CO)[C@@H](O)[C@H](O)[C@H]4O)cccc31)c1cccc(OC3O[C@H](CO)[C@@H](O)[C@H](O)[C@H]3O)c1C2=O (stereo partly specified)	-6	19*	33*	2	28*	7
O=C(Nc1ccc([N+](=O)[O-])c(NC(=O)c2cccnc2)c1)c1cccnc1	-5	0	0	0	·	·
Nc1ccn(C(C=O)CC(C=O)CO)c(=O)n1 (stereo unspecified)	-4	2	-2	1	·	·
CC(C)(C)Cc1c(-c2ccco2)nc2ccc(Cl)cn12	-2	-10	-8	0	·	·
C[C@H]1C2CC(OC(=O)Nc3ccc(C(F)(F)F)cc3)C(C2)[C@H]2CCCCN21 (stereo partly specified)	·	2	6	·	·	·
Cc1ccc(CN2CCN(/N=C/c3sccc3C)CC2)c(C)c1	-4	7	11*	-1	0	0
CN(C)C(=O)c1ccccc1Sc1ccc(Cl)cc1Cl	-1	1	-3	0	·	·
COC(=O)[C@@]12CCCN1[C@H](c1ccc(-c3ccc(OC)cc3)cc1)[C@@H]1C(=O)N(C)C(=O)[C@@H]12	0	-200	-141	1	·	·
COC(=O)CCCc1nc2ccccc2s1	-8	2	1	0	·	·
Clc1ccc(OCCOCCN2CCCCC2)c(Br)c1	-11	5	11*	2	-8	1
CC(C)(C)CC(C)(C)SSc1n[nH]c(=S)s1	2	-2	-2	0	·	·
CNC(=O)C(=O)Nc1c(C)cc(C)cc1C	-3	12*	7	1	-7	-5
FC(F)(F)c1ccccc1NC(=S)Nc1ccccc1	-7	-5	11*	0	-3	-2
Cc1ccc(S(=O)(=O)N2C[C@H]3n4c(=O)ccc(=O)n4C[C@H](OC(=O)NCc4ccccc4F)[C@@]3(O)C2)cc1	-3	2	0	0	·	·
CCCCCCC(=O)Nc1ccc(Br)cn1	-2	-1	3	-2	·	·
NS(=O)(=O)c1ccc(NC(=S)NC(=O)/C=C/c2cccs2)cc1	-3	-1	-2	3	·	·

Screens: PubChem BioAssay, The Scripps Research Institute Molecular Screening Center
